# Inconclusive results are not listed. Unmarked numbers belong to inactive results. The source made the active and inactive calls. Calls come from the whole dose curve; as a rule, active = well fitted cell-killing curve with a large enough effect; inconclusive = small, poorly fitted or top-dose-only effect, or effect the other way; inactive = no such curve, though single readings can be large or run the other way.
# Test: Quantitative High-Throughput drug screen in 47 multiple myeloma cell lines against the NCATS MIPE library collection: Karpas417_ECACC cell viability assay (AID 1918961)
# Conditions: Karpas417 myeloma viability, CellTiter-Glo ATP luminescence, 48 h; viability (% of DMSO): at 45.8 µM (top of the series)
# Source text: PI: Beverly A. Mock Ph.D.
# Laboratory of Cancer Biology and Genetics,
# Center for Cancer Research, National Cancer Institute,
# National Institute of Health, Bethesda, Maryland
# Drug resistance and disease progression are common in multiple myeloma (MM) patients, underscoring the need for new therapeutic combinations. […] We hypothesized that effective combinations would reduce MYC expression and enhance p16 activity. […] These preclinical data identify potentially useful drug combinations for evaluation in drug-resistant MM and reveal potential mechanisms of combined drug sensitivity.
# Described herein is the primary MIPE qHTS used to cherrypick compounds. Validated compounds were then further tested for potential synergistic activiy.
# [1] Peat TJ, Gaikwad SM, Dubois W, Gyabaah-Kessie N, Zhang S, Gorjifard S, Phyo Z, Andres M, Hughitt VK, Simpson RM, Miller MA, Girvin AT, Taylor A, Williams D, D'Antonio N, Zhang Y, Rajagopalan A, Flietner E, Wilson K, Zhang X, Shinn P, Klumpp-Thomas C, McKnight C, Itkin Z, Chen L, Kazandijian D, Zhang J, Michalowski AM, Simmons JK, Keats J, Thomas CJ, Mock BA. Drug combinations identified by high-throughput screening promote cell cycle transition and upregulate Smad pathways in myeloma. Cancer Lett. 2023 Aug 1;568:216284. doi: 10.1016/j.canlet.2023.216284. Epub 2023 Jun 24. PMID: 37356470; PMCID: PMC10408729.
# SEQUENCE No. (e.g., 1, 2, 3, etc.); […] (e.g., Cells, Incubation, Reagent, etc.); VALUE and DESCRIPTION.
# 1; Cells; 5 uL; white, solid bottom 1536-well Greiner assay plate.
# 2; Compounds; 23 nL; Kalypsis pin tool (Wako USA) equipped with a 1536-well pin head to transfer to the assay plates.
# 3; Incubation; 48 hours; 37C incubation.
# 4; Reagent;5uL; CellTiter Glo (Promega).
# 5; Detector; 425V; Luminescence; Viewlux PerkinElmer.
# NOTES (numbers refer to Sequence numbers above)
# 1. The cell-based screening methods employed in this study were like those previously published. Briefly, the corresponding myeloma cell lines were screened in 1,536-well plates with 500 cells, 5-uL per well for inhibition of cell viability (assessed by measuring ATP levels with CellTiterGlo).
# 2. NCATS MIPE 4.0 library of approved and investigational drugs were added using the Kalypsis pin tool. Wells treated with DMSO only for 100% viability and media only wells for 0% viability were used as controls.
# 3. The assay plates were covered and incubated for 48 hours in a 37C, 5% CO2 incubator with controlled humidity.
# 4. After 48 hours, CellTilter-GloTM luminescent substrate mix (Promega) reagent was added to the assay plate and plates we incubated for 5 min at room temperature.
# 5. Signal was measured as median relative luminescence units on a ViewLux (PerkinElmer) multiplate reader.
# [1] Heske CM, Davis MI, Baumgart JT, Wilson K, Gormally MV, Chen L, Zhang X, Ceribelli M, Duveau DY, Guha R, Ferrer M, Arnaldez FI, Ji J, Tran HL, Zhang Y, Mendoza A, Helman LJ, Thomas CJ. Matrix Screen Identifies Synergistic Combination of PARP Inhibitors and Nicotinamide Phosphoribosyltransferase (NAMPT) Inhibitors in Ewing Sarcoma. Clin Cancer Res. 2017 Dec 1;23(23):7301-7311. doi: 10.1158/1078-0432.CCR-17-1121. Epub 2017 Sep 12. PMID: 28899971; PMCID: PMC6636827.
# Potency is the fitted concentration of half-maximal effect.
Structure (SMILES),viability (% of DMSO),Potency
O=C(O)CCCCCC(=O)NN=C1CCCC1,136% (active),–
CCn1c(=O)c2c(nc(C=Cc3ccc(OC)c(OC)c3)n2C)n(CC)c1=O,71.8%,–
COc1ccc(S(=O)(=O)Nc2cc(-c3c(O)ccc4ccccc34)c(O)c3ccccc23)cc1,–,1.66 µM (active)
C=CC(=O)N1CCc2ccc(-n3c(=O)ccc4cnc5ccc(-c6cnn(C)c6)cc5c43)cc21,–,0.935 µM (active)
CCc1c(O)cc(O)c(C(=O)c2ccc(OCCN3CCOCC3)c(OC)c2)c1CC(=O)N(CCOC)CCOC,199%,–
NS(=O)(=O)OC[C@@H]1C[C@@H](n2ccc3c(N[C@H]4CCc5ccccc54)ncnc32)C[C@H]1O,136%,–
CC[C@H]1OC(=O)[C@H](C)[C@@H](O[C@H]2C[C@@](C)(OC)[C@@H](O)[C@H](C)O2)[C@H](C)[C@@H](O[C@@H]2O[C@H](C)C[C@H](N(C)C)[C@@H]2O)[C@](C)(OC)C[C@@H](C)C(=O)[C@H](C)[C@@H](O)[C@]1(C)O,118%,–
C[C@H]1COc2c(N3CCN(C)CC3)c(F)cc3c(=O)c(C(=O)O)cn1c23,172%,–
Cn1c(Nc2ccc(C(F)(F)F)cc2)nc2cc(Oc3ccnc(-c4ncc(C(F)(F)F)[nH]4)c3)ccc21,–,4.18 µM (active)
CCCCCCCCc1ccc(CCC(N)(CO)CO)cc1,–,6.62 µM (active)
COc1cccc2c1C(=O)c1c(O)c3c(c(O)c1C2=O)C[C@@](O)(C(=O)CO)C[C@H]3O[C@H]1C[C@H](N)[C@H](O)[C@H](C)O1,–,1.32 µM (active)
CCS(=O)(=O)Nc1ccc2[nH]c(O)c(C(=Nc3ccc(CN4CCCCC4)cc3)c3ccccc3)c2c1,–,0.105 µM (active)
O=C(O)c1ccc(Nc2ncc3c(n2)-c2ccc(Cl)cc2C(c2c(F)cccc2F)=NC3)cc1,69.3%,–
C[C@H](NCc1ccc(OCc2cccc(F)c2)cc1)C(N)=O,–,2.64 µM (active)
O=C(C=Cc1ccc(CN(CCO)CCc2c[nH]c3ccccc23)cc1)NO,–,0.105 µM (active)
C#C[C@]1(O)CC[C@@H]2[C@@H]3CCc4cc(O)ccc4[C@H]3CC[C@@]21C,–,8.33 µM (active)
O=c1[nH]c(=O)n([C@H]2C[C@@H](O)[C@@H](CO)O2)cc1C=CBr,90.1% (active),–
O=C(Nc1nnc(-c2ccco2)o1)c1cc(-c2ccccc2)nc2ccccc12,–,23.5 µM (active)
CC(=O)[C@]1(O)Cc2c(O)c3c(c(O)c2[C@@H](O[C@H]2C[C@H](N)[C@@H](O)[C@H](C)O2)C1)C(=O)c1ccccc1C3=O,–,2.35 µM (active)
Cn1cnc(=N)c2[nH]cnc21,–,0.0235 µM (active)

Structure (SMILES),viability (% of DMSO),Potency
Cc1[nH]c(C=C2C(=O)Nc3ccccc32)c(C)c1CCC(=O)O,–,23.5 µM (active)
N#Cc1c(C2CCNCC2)cc(-c2c(O)cccc2OCC2CC2)nc1N,–,2.64 µM (active)
COc1ccc(C(C)=O)c(O)c1,–,0.418 µM (active)
NC(=NCCCCCCN=C(N)N=C(N)Nc1ccc(Cl)cc1)N=C(N)Nc1ccc(Cl)cc1,–,20.9 µM (active)
Cc1cnc(NC(=O)Nc2cc(Br)c(C)cc2OC[C@@H]2CNCCO2)cn1,73.4% (active),–
CCOC(=O)N1CCN([N+]([O-])=NOc2ccc([N+](=O)[O-])cc2C#N)CC1,–,0.0662 µM (active)
CCc1cc(C(C)=NOCc2ccc(C3CCCCC3)c(C(F)(F)F)c2)ccc1CN1CC(C(=O)O)C1,–,0.059 µM (active)
CC(=O)OC[C@@H]1O[C@@H](n2ccc(=O)[nH]c2=O)[C@H](OC(C)=O)[C@H]1OC(C)=O,132%,–
c1cc(CN2CCCNCCNCCCNCC2)ccc1CN1CCCNCCNCCCNCC1,134% (active),–
O=C(Nc1cc2cc[nH]c2cn1)c1ccccc1,–,2.96 µM (active)
CNC(=O)c1ccc(Nc2cc(Nc3ccccc3S(=O)(=O)C(C)C)c3cc[nH]c3n2)nc1,–,0.118 µM (active)
COc1ccc(CCC(=O)c2c(O)cc(O[C@@H]3O[C@H](CO)[C@@H](O)[C@H](O)[C@@H]3O[C@@H]3O[C@@H](C)[C@H](O)[C@@H](O)[C@@H]3O)cc2O)cc1O,108%,–
C[C@@H](Oc1ccc2[nH]nc(C=Cc3cnn(CCO)c3)c2c1)c1c(Cl)cncc1Cl,177%,–
COc1cc2c(cc1OC)[C@@H]1C(=O)c3ccc4c(c3O[C@@H]1CO2)C=CC(C)(C)O4,–,0.209 µM (active)
COc1ccc([C@@H]2CNC(=O)C2)cc1OC1CCCC1,71.2%,–
CN(C)CC(=O)N1CCC(c2ccc(NC(=O)c3ncc(C#N)[nH]3)c(C3=CCCCC3)c2)CC1,–,2.35 µM (active)
CNC(=O)c1cccc(-c2ccc3c(N4CCOC[C@H]4C)nc(N4CCOC[C@H]4C)nc3n2)c1,–,0.0526 µM (active)
CC(=O)O[C@H]1C[C@@H]2CC[C@H]3[C@H]4C[C@H]([N+]5(C)CCCCC5)[C@@H](OC(C)=O)[C@@]4(C)CC[C@@H]3[C@@]2(C)C[C@H]1N1CCCCC1,162%,–
CC(C=CC=C(C)C=CC1=C(C)CCCC1(C)C)=CC=CC=C(C)C=CC=C(C)C=CC1=C(C)CCCC1(C)C,–,9.35 µM (active)
CC(C)(N)c1ccc(-c2nc3ccccc3nc2-c2ccccc2)cc1,–,0.372 µM (active)

# Reference: PubChem BioAssay (NCATS)
